Hits are enriched below; roughly 5.4% of the tested compounds scored in any of these assays.
MIN6 prolif – induces beta-cell replication in MIN6 cells. MIN6 cells proliferation, ATPlite luminescence, 48 h; cells starved in 0.2% serum; 100% = growth in 10% serum. proliferation, % at 10 µM. 330,000 tested, 0.29% active;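 active = compounds whose signal lies at least 3.5 SD above the mean of all wells on their plate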;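 note: 0% = DMSO-treated cells in low-serum medium and 100% = 10% serum control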
SMARCA2 activ – activators of SMARCA2 function; MG213 cells, MMTV-luciferase reporter, dexamethasone, overnight; activation, % at 9.1 µM; 370,000 tested, 1% active; in the data active = activation above about 7.8%;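 note: 0% = vehicle wells and 100% = reference activator wells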
Granule exo inh – lytic granule exocytosis inhibition; TALL-104 LAMP-1 surface exposure, flow cytometry; cells stimulated with thapsigargin and PMA; AID 651702; 360,000 tested, 0.66% active; inhibition, % at 10 µM;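 active = inhibition above about 55%, limit read from the data; inconclusive = no clear call, values can overlap the other calls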
JMJD2C inh – blocks human GASC-1 demethylase activity; Q9H3R0; GST-JMJD2C(1-420) H3K9me3 demethylation, DELFIA europium; inhibition, % at 2.35 µM; 330,000 tested, 0.069% active; AID 2099;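 active = more than half of a compound's replicate wells show inhibition beyond 50%, single wells judged on their own value; inconclusive = some, but no more than half, of replicates pass 50% inhibition; inactive = no replicate passes 50% inhibition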;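 note: signal counts dimethyl H3K9 product captured on neutravidin plate; 0% = median of DMSO wells and 100% = 0.3 times that DMSO median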
PfM18AAP inh-1 – PfM18AAP enzyme inhibition | recombinant PfM18AAP, H-Glu-NHMec fluorogenic cleavage | inhibition, % at 7.35 µM | 290,000 tested, 1.2% active;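 active = inhibition above the campaign mean inhibition over all tested compounds plus 3 SD, cut at about 28% in these data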;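 note: 0% = plate median of test compound wells and 100% = 2 mM ZnCl2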
ALR H2O2 inh – blocks human ALR sulfhydryl oxidase activity. 290,000 tested, 3.8% active. P55789. inhibition, % (concentration not given with the values). purified ALR, DTT oxidation, H2O2 HRP-luminol luminescence;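 active = mean replicate inhibition above about 79%, with every replicate also reaching it, limit read from the data; inconclusive = only one of the two criteria met; inactive = mean below limit and not every replicate reaching it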
Target sequence (P55789 whole entry, looked up): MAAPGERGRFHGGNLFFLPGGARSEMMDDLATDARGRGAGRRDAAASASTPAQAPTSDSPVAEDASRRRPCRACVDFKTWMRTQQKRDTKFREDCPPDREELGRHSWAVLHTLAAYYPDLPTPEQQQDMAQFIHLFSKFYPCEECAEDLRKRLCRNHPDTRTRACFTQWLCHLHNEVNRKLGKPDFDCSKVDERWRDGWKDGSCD
PfM18AAP inh-2 – PfM18AAP inhibition, confirmation; shares compounds with PfM18AAP inh-1; recombinant PfM18AAP, H-Glu-NHMec fluorogenic cleavage; inhibition, % at 7.35 µM; 2,400 tested, 28% active; AID 2170;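 active = mean inhibition over replicate wells above the hit cutoff set for the earlier primary screen, cut at about 29% in these data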;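 note: 0% = median of test compound wells and 100% = 2 mM ZnCl2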
CTSL1 counter – Cathepsin L (human) inhibition, confirmation; shares compounds with PfM18AAP inh-1; purified cathepsin L1, Z-Leu-Arg-MCA fluorescence; inhibition, % at 5.96 µM; 2,400 tested, under 10 active;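 active = average inhibition across replicates above the hit cutoff set in the earlier primary screen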;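 note: 0% = median of test compound wells and 100% = Z-Phe-Ala-diazomethylketone 1 µM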
Starred values were filed as active, the others as inactive; ? = inconclusive; . = no result given.

SMILES	MIN6 prolif	SMARCA2 activ	Granule exo inh	JMJD2C inh	PfM18AAP inh-1	ALR H2O2 inh	PfM18AAP inh-2	CTSL1 counter
C=CCn1c(SCC(=O)c2ccc(O)c(O)c2)nnc1-c1ccccc1OC	1.4	0.0	-4.9	-11.9	49.0*	64.4	34.0*	1.2
O=C1CSC(=S)N1/N=C/c1ccc2c(c1)OCCO2	-1.4	-1.6	-8.0	-9.9	33.9*	.	-9.2	-0.2
O=C(Nc1cccc2ccccc12)c1ccc(Cn2cc(Cl)cn2)cc1	-1.5	2.7	0.1	-1.2	4.8	-18.3	.	.
CCC(CC)c1nnc(NC(=O)C2CC(=O)N(CCc3ccc(F)cc3)C2)s1 (stereo unspecified)	-0.6	-2.9	-11.6	4.9	34.7*	-3.6	-41.2	-3.0
CCC(NC(C)C)C(O)c1ccc(O)c(O)c1 (stereo unspecified)	-7.5	-3.6	0.3	6.7	51.6*	92.2*	10.0	-3.7
CC(CCN1CCC(C(O)(c2ccccc2)c2ccccc2)CC1)Oc1ccc(F)cc1 (stereo unspecified)	.	-2.4	.	.	.	.	.	.
C=CCn1c(-c2ccc(OC)c(OC)c2)n[nH]c1=S	-1.8	-8.5	-0.1	1.4	35.5*	6.7	-27.2	-1.6
CC(=O)N1CCCN(C(=O)CN2C(=O)CC(C)(C)S(=O)(=O)c3ccccc32)CC1	.	1.6	.	.	.	.	.	.
Cc1cccc(OCCSc2nc(N)cc(N)n2)c1	1.0	2.1	-4.4	5.3	42.4*	36.3	8.5	0.5
CCCC(=O)N1CCCC1(C)C(=O)Nc1ccc(-n2cccc2)cc1 (stereo unspecified)	.	-2.0	-5.0	.	.	.	.	.
COC(=O)C1=C(C)N(Cc2ccc(C(F)(F)F)cc2)C(=NCc2ccc(OC)cc2)NC1c1ccccc1 (stereo unspecified)	.	-8.7	.	.	.	.	.	.
CC1(C(=O)N2CCN(c3ccc([N+](=O)[O-])cc3)CC2)CC1(Cl)Cl (stereo unspecified)	-2.8	-2.4	-2.8	-2.0	8.2	13.2	.	.
NS(=O)(=O)c1ccc(NC(=S)NCCc2ccccc2)cc1	-1.6	3.1	2.2	-9.1	41.0*	.	7.4	3.7
COc1ccccc1NS(=O)(=O)c1cccc(NC(=O)Nc2ccccc2)c1	-4.9	-5.8	13.3	-4.3	-5.2	1.0	.	.
O=C(CSc1nc2ccccc2nc1N1CCCCC1)N1CCN(C(c2ccccc2)c2ccc(Cl)cc2)CC1 (stereo unspecified)	.	-0.4	.	.	.	.	.	.
CNC(=S)n1cnc(N)n1	0.1	-4.7	0.5	-3.7	39.5*	-3.2	-33.8	0.3
NC(=O)N/N=C/c1coc2ccc(O)cc2c1=O	-5.1	0.4	-0.1	-2.1	66.0*	11.4	56.6*	-3.2
COc1ccc(NC(=O)O/N=C/c2ccccc2)cc1	-3.8	4.5	-1.9	32.6	2.6	-35.2	.	.
CC1(C)Cc2c(sc3ncn4c(=S)[nH]nc4c23)CO1	0.8	-2.1	-8.1	-20.0	43.0*	.	29.6*	-0.5
CCn1c(=O)n(CC)c2cc(N3CCCC3)c(NC(=O)c3c(F)cccc3F)cc21	0.6	-0.1	-4.2	-13.1	35.2*	98.8*	-20.2	1.9
O=C1/C(=C\c2ccc(O)c(O)c2)C(c2ccccc2)=NN1c1ccccc1	.	-6.0	0.2	?	49.0*	.	35.8*	-2.3
COC(=O)[C@]12C[C@H](CC(=O)N3CCCC3)C(=O)N(Cc3cccc4ccccc34)C1=C[C@H](C(C)C)O[C@@H]2C1CC1	.	-2.1	.	.	.	.	.	.
CCc1cc2c(nc1CC)CCCN2S(=O)(=O)c1ccccc1C	.	1.4	.	.	.	.	.	.
COC(=O)C[C@@H]1CC[C@H]2[C@@H](COc3ccc(NC(=O)c4cc(C)on4)cc3C(=O)N2C)O1	.	-2.6	.	.	.	.	.	.
COC(=O)C1=C(C)N(Cc2cccc(C(F)(F)F)c2)C(=NCc2ccccc2C(F)(F)F)NC1c1cccc(F)c1 (stereo unspecified)	.	-3.0	.	.	.	.	.	.
COc1ccc(-n2cc(-c3ccc(OC)c(OC)c3)[nH]c2=S)cc1	-2.5	-0.4	-1.1	2.7	40.6*	.	4.2	9.5
CC(=O)Nc1cccc(-c2csc(Nc3ncccn3)n2)c1	.	2.3	.	1.0	-3.4	.	.	.
O=C(/C=C/c1ccccc1)Nn1cnnc1	2.6	-4.3	-0.9	-0.1	80.3*	-5.9	70.0*	0.5
O=C(c1cc(F)ccc1F)N1CCCC(c2nc(-c3cccs3)no2)C1 (stereo unspecified)	.	3.1	.	.	.	.	.	.
CCn1c(SCC(=O)c2ccc(O)c(O)c2)nnc1-c1ccccc1	-4.5	2.1	1.8	-12.1	41.3*	97.6*	26.9	-5.4
